Source: PubChem BioAssay (NCATS)
Results filed as inconclusive are left out. Calls of active or inactive are those of the source. Calls follow the shape of the dose curve; as a rule, active = well fitted curve in the direction sought with a large enough effect; inconclusive = small, poorly fitted or top-dose-only effect, or another doubt; inactive = no such curve, though single readings can be large; an effect the other way counts as inactive or inconclusive.

Experiments:
CRL-7250 = normal cell line; experiment: Cytotoxic Profiling of Annotated Libraries Using Quantitative High-Throughput Screening (AID 1296008); conditions: Five cell lines viability, CellTiter-Glo ATP luminescence, 48-72 h; max response: stronger effect = lower value; also: nearly all actives have a fitted effect of over 60% in size; as to max response: % is scaled to controls: 0 for no effect and ±100 for the full control effect
In short: (§1)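 Cytotoxicity was measured as CellTiter-Glo ATP luminescence, read after 10 min at room temperature. Compound treatment of the cells lasted 48 or 72 hr at 37 degrees Celsius in a qHTS format.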

HEK293 = experiment: as above; conditions: Five cell lines viability, CellTiter-Glo ATP luminescence, 48-72 h; max response: stronger effect = lower value
In short: as §1

HaCat [1] = experiment: as above; conditions: Five cell lines viability, CellTiter-Glo ATP luminescence, 48-72 h; max response: stronger effect = lower value
In short: as §1

KB-3-1 = experiment: as above; conditions: Five cell lines viability, CellTiter-Glo ATP luminescence, 48-72 h; max response: stronger effect = lower value
In short: as §1

NIH3T3 [2] = experiment: as above; conditions: Five cell lines viability, CellTiter-Glo ATP luminescence, 48-72 h; max response: stronger effect = lower value
In short: as §1

HACAT [3] = experiment: qHTS assay to identify novel small-molecules to repurpose for Merkel cell carcinoma treatment (AID 1296009); conditions: MCC and control cell lines, CellTiter-Glo viability, 72 h; at 44.8 µM (top of the series) unless noted; also: nearly all actives have a fitted effect of over 60% in size
In short: (§2)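 Cell viability, measured as CellTiter-Glo luminescence, was normalized between DMSO and no-cell wells. The cells had been exposed to 8- or 11-point compound dilutions for 72 hr at 37 degree celsius.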

NIH3T3 [4] = experiment: as above; conditions: MCC and control cell lines, CellTiter-Glo viability, 72 h; at 44.8 µM (top of the series) unless noted
In short: as §2

C33A = experiment: Primary qHTS to identify gynecologic anti-cancer compounds using libraries of approved drugs and bioactive compounds (AID 1345084); conditions: Gynecologic cancer cell panel viability, ATPlite luminescence, 48 h; series mostly up to 57.5 µM; also: % is scaled to controls: 0 for no effect and ±100 for the full control effect; nearly all actives have a fitted effect of over 55% in size
In short: (§3)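 Measured: luminescence after ATPlite addition (15 min, RT). Exposure: 48 h, 37 C, 5% CO2.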

CAOV3 = experiment: as above; conditions: Gynecologic cancer cell panel viability, ATPlite luminescence, 48 h; series mostly up to 57.5 µM
In short: as §3

CASKI = experiment: as above; conditions: Gynecologic cancer cell panel viability, ATPlite luminescence, 48 h; series mostly up to 57.5 µM
In short: as §3

Es-2 = experiment: as above; conditions: Gynecologic cancer cell panel viability, ATPlite luminescence, 48 h; series mostly up to 57.5 µM
In short: as §3

HeLa = experiment: as above; conditions: Gynecologic cancer cell panel viability, ATPlite luminescence, 48 h; series mostly up to 57.5 µM
In short: as §3

Hek293T = experiment: as above; conditions: Gynecologic cancer cell panel viability, ATPlite luminescence, 48 h, control line for the selectivity index; series mostly up to 57.5 µM
In short: as §3

JEG-3 = experiment: as above; conditions: Gynecologic cancer cell panel viability, ATPlite luminescence, 48 h; series mostly up to 57.5 µM
In short: as §3

OV90 = experiment: as above; conditions: Gynecologic cancer cell panel viability, ATPlite luminescence, 48 h; series mostly up to 57.5 µM
In short: as §3

PA-1 = experiment: as above; conditions: Gynecologic cancer cell panel viability, ATPlite luminescence, 48 h; series mostly up to 57.5 µM
In short: as §3

COCc1c(O)c(C(=O)O)c(C)c2c1OC(=O)c1c(C)cc(O)c(CO)c1O2
inactive: max response (CRL-7250) 0.001% | max response (HEK293) -3.82% | outcome (HaCat [1]) | outcome (KB-3-1) | outcome (NIH3T3 [2]) | outcome (HACAT [3]) | outcome (NIH3T3 [4]) | Potency (C33A) | Potency (CAOV3) | outcome (CASKI) | Potency (Es-2) | Potency (HeLa) | Potency (Hek293T) | Potency (JEG-3) | Potency (OV90) | Potency (PA-1)

C=C1C(O)CCC2(C)CC3(OC)OC(=O)C(C)=C3CC12 (stereo unspecified)
inactive: outcome (CRL-7250) | max response (HEK293) 0.468% | outcome (HaCat [1]) | max response (KB-3-1) 3.24% | outcome (NIH3T3 [2]) | outcome (HACAT [3]) | outcome (NIH3T3 [4]) | Potency (C33A) | Potency (CAOV3) | outcome (CASKI) | Potency (Es-2) | Potency (HeLa) | Potency (Hek293T) | Potency (JEG-3) | Potency (OV90) | Potency (PA-1)

CC1=CC(=O)[C@]2(O[C@@H]3O[C@@H](C)[C@H](O)[C@@H](O)[C@H]3O)C=CO[C@@H](O[C@@H]3O[C@H](CO)[C@@H](O)[C@H](O)[C@H]3O)[C@H]12
inactive: outcome (CRL-7250) | max response (HEK293) -3.6% | outcome (HaCat [1]) | outcome (KB-3-1) | outcome (NIH3T3 [2]) | outcome (HACAT [3]) inactive [at 17.4 µM] | outcome (NIH3T3 [4]) inactive [at 17.4 µM] | Potency (C33A) | Potency (CAOV3) | outcome (CASKI) | Potency (Es-2) | Potency (HeLa) | Potency (Hek293T) | Potency (JEG-3) | Potency (OV90) | Potency (PA-1)

CC1=C(CO)CC(C(C)C2CCC3C4CC=C5CC(OC6OC(COC7OC(CO)C(O)C(O)C7O)C(O)C(O)C6O)CC(O)C5(C)C4CCC23C)OC1=O (stereo unspecified)
inactive: outcome (CRL-7250) | max response (HEK293) -8.19% | outcome (HaCat [1]) | max response (KB-3-1) -0.551% | outcome (NIH3T3 [2]) | outcome (HACAT [3]) inactive [at 17.4 µM] | outcome (NIH3T3 [4]) inactive [at 17.4 µM] | Potency (C33A) | Potency (CAOV3) | outcome (CASKI) | Potency (Es-2) | Potency (HeLa) | Potency (Hek293T) | Potency (JEG-3) | Potency (OV90) | Potency (PA-1)

COC(=O)c1ccccc1O[C@@H]1O[C@H](CO[C@@H]2OC[C@@H](O)[C@H](O)[C@H]2O)[C@@H](O)[C@H](O)[C@H]1O
inactive: max response (CRL-7250) 0.973% | max response (HEK293) 4.14% | outcome (HaCat [1]) | max response (KB-3-1) -2.26% | outcome (NIH3T3 [2]) | outcome (HACAT [3]) inactive [at 17.4 µM] | outcome (NIH3T3 [4]) inactive [at 17.4 µM] | Potency (C33A) | Potency (CAOV3) | outcome (CASKI) | Potency (Es-2) | Potency (HeLa) | Potency (Hek293T) | Potency (JEG-3) | Potency (OV90) | Potency (PA-1)

COC(=O)C1=CO[C@@H](O[C@@H]2O[C@H](CO)[C@@H](O)[C@H](O)[C@H]2O)/C(=C\CO)[C@@H]1CC(=O)OCCc1ccc(O)cc1
inactive: max response (CRL-7250) 0.106% | max response (HEK293) 2.34% | outcome (HaCat [1]) | outcome (KB-3-1) | outcome (NIH3T3 [2]) | outcome (HACAT [3]) inactive [at 17.4 µM] | outcome (NIH3T3 [4]) inactive [at 17.4 µM] | Potency (C33A) | Potency (CAOV3) | outcome (CASKI) | Potency (Es-2) | Potency (HeLa) | Potency (Hek293T) | Potency (JEG-3) | Potency (OV90) | Potency (PA-1)

CC1(C)C[C@H](O)C[C@@]2(C)[C@H]1[C@H](O)C=C1COC(=O)[C@@]12O
inactive: outcome (CRL-7250) | max response (HEK293) 2.99% | outcome (HaCat [1]) | outcome (KB-3-1) | outcome (NIH3T3 [2]) | outcome (HACAT [3]) | outcome (NIH3T3 [4]) | Potency (C33A) | Potency (CAOV3) | outcome (CASKI) | Potency (Es-2) | Potency (HeLa) | Potency (Hek293T) | Potency (JEG-3) | Potency (OV90) | Potency (PA-1)

C=CCc1ccc(O[C@@H]2O[C@H](CO)[C@@H](O)[C@H](O)[C@H]2O)c(O[C@@H]2O[C@H](CO)[C@@H](O)[C@H](O)[C@H]2O)c1
inactive: max response (CRL-7250) -3.11% | max response (HEK293) -0.299% | outcome (HaCat [1]) | outcome (KB-3-1) | outcome (NIH3T3 [2]) | outcome (HACAT [3]) inactive [at 17.4 µM] | outcome (NIH3T3 [4]) inactive [at 17.4 µM] | Potency (C33A) | Potency (CAOV3) | outcome (CASKI) | Potency (Es-2) | Potency (HeLa) | Potency (Hek293T) | Potency (JEG-3) | Potency (OV90) | Potency (PA-1)

CCC1=C(C)C(=O)C(C)CC12C(=O)CCC2C(=O)O (stereo unspecified)
inactive: max response (CRL-7250) -4.23% | max response (HEK293) -5.13% | outcome (HaCat [1]) | max response (KB-3-1) 0.468% | outcome (NIH3T3 [2]) | outcome (HACAT [3]) | outcome (NIH3T3 [4]) | Potency (C33A) | Potency (CAOV3) | outcome (CASKI) | Potency (Es-2) | Potency (HeLa) | Potency (Hek293T) | Potency (JEG-3) | Potency (OV90) | Potency (PA-1)

C=C1C(=O)OC[C@H]2C(C(=O)O)=CC3CC(C)(C)C[C@@]132 (stereo partly specified)
inactive: outcome (CRL-7250) | max response (HEK293) 4.17% | outcome (HaCat [1]) | outcome (KB-3-1) | outcome (NIH3T3 [2]) | outcome (HACAT [3]) | outcome (NIH3T3 [4]) | Potency (C33A) | Potency (CAOV3) | outcome (CASKI) | Potency (Es-2) | Potency (HeLa) | Potency (Hek293T) | Potency (JEG-3) | Potency (OV90) | Potency (PA-1)

CCCc1[nH]nc2c1C(c1cc(Cl)cc(Cl)c1O)C(C#N)=C(N)O2 (stereo unspecified)
inactive: max response (CRL-7250) -0.63% | max response (HEK293) -17.1% | outcome (HaCat [1]) | outcome (KB-3-1) | outcome (NIH3T3 [2]) | outcome (HACAT [3]) | outcome (NIH3T3 [4]) | Potency (C33A) | Potency (CAOV3) | outcome (CASKI) | Potency (Es-2) | Potency (HeLa) | Potency (Hek293T) | Potency (JEG-3) | Potency (OV90) | Potency (PA-1)
